Screening data: PubChem BioAssay, National Center for Advancing Translational Sciences (NCATS)
Most compounds without a hit are left out; they make up all but 3.3% or so of the library.
Luc counter: Kinase-Glo luciferase inhibition (counter-screen); Kinase-Glo luciferase, ATP luminescence, 8 min; Potency, µM (series often up to 38.3 µM), without a hit: at the top dose activity change, negative = inhibition, actives largely listed as inhibitors; 200,000 compounds, 0.28% hits; AID 1379; further: nearly all actives have a fitted effect of over 60% in size
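Light output from Kinase-Glo luciferase with luciferin and 10 uM ATP in 50 mM imidazole pH 7.2, KCl, MgCl2, Tween 20, BSA; compound pin-delivered, 8-min ambient incubation, then luminescence read.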
Tau fluor counter: counter-screen for tau fibril formation inhibitors; tau K18 P301L Alexa594 fluorescence, heparin fibrillization; Potency, µM (top dose mostly 57.7 µM), for inactives: top-dose activity change, negative = decrease; AID 1463; 280,000 compounds, 0.93% hits; further: nearly all actives have a fitted effect of over 55% in size
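Human tau K18 P301L (15 uM unlabeled, 0.24 uM Alexa 594-labeled) in 100 mM sodium acetate pH 7 with 20 uM heparin, 6 hr at 37 C. ThT 30 uM added, 1 hr ambient; Alexa 594 FP and total fluorescence read at 555/632 nm.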
Tau ThT inhib: tau fibrillization inhibition (ThT binding); AID 1460; P10636; Potency, µM (doses to about 57.4 µM), inactives show top-dose activity, negative = inhibition, usual class: inhibitors; recombinant tau K18 P301L (four-repeat tau fragment), heparin-induced fibrillization, ThT fluorescence; 270,000 compounds, 2.1% hits; further: nearly all actives have a fitted effect of over 55% in size
Target sequence (P10636 561-689 P618L limits assumed): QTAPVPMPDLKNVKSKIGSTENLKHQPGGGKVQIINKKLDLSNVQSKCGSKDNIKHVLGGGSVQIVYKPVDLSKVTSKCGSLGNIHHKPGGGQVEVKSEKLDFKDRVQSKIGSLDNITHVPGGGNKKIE
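K18 P301L tau (15 uM + 0.24 uM Alexa 594-tagged), heparin 20 uM, NaOAc pH 7, 6 h 37 C; ThT 30 uM, 1 h RT, ex 450/em 510 nm.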
NPSR antagonist: antagonists of human neuropeptide S receptor cAMP signaling | Q6W5P4 | CHO-NPSR cells, cAMP TR-FRET, antagonist mode | Potency, µM (top dose mostly 38.3 µM), without a hit: top-dose activity change, negative = inhibition, usual class: inhibitors | 220,000 compounds, 1% hits; further: nearly all actives have a fitted effect of over 50% in size
Target sequence (Q6W5P4 whole entry, looked up): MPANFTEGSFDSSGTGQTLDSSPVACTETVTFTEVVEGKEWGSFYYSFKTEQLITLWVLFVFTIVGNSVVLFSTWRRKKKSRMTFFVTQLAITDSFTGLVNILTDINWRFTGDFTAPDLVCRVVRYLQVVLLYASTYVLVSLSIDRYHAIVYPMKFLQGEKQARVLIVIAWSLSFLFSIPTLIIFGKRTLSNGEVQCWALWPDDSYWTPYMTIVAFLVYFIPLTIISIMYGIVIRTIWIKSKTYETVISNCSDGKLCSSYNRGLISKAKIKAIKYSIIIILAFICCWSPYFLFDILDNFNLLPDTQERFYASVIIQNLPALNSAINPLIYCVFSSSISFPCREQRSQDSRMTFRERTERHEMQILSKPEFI
Tau FP inhib: tau fibrillization inhibition (FP) | K18 P301L tau heparin fibrillization, Alexa594 FP, 6 h | Potency, µM (titrated, usually from 57.7 µM), inactives show at the top dose activity, negative = inhibition, actives largely listed as inhibitors | 280,000 compounds, 0.39% hits | AID 1468; further: nearly all actives have a fitted effect of over 55% in size
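Quantitative HTS format: compounds meet 15 uM recombinant K18 P301L tau and Alexa 594-tau tracer in 100 mM sodium acetate pH 7; 20 uM heparin triggers fibrillization at 37 C over 6 hr; FP gives the signal.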
The depositor's hits bear a star; u = inconclusive; x = not tested or not shown; ! = not confirmed by another sample; [ ] = another dose, or the depositor's remark. The call rests on the fitted dose curve; in most records, active means well fitted curve in the direction sought with a large enough effect; inconclusive means small, poorly fitted or top-dose-only effect, or another doubt; inactive means no such curve, though single readings can be large; an effect the other way counts as inactive or inconclusive. On the % scale 0 is the no-effect control and ±100 the full control effect; potency means the concentration at half of the fitted maximal effect.

SMILES	Luc counter	Tau fluor counter	Tau ThT inhib	NPSR antagonist	Tau FP inhib
CCOC(=O)c1sc(=NC(=O)c2ccc(OC(C)C)cc2)n(C)c1C	0%	1%	-3%	5µM*	-7%
O=[N+]([O-])c1ccc(COc2ccc(-c3[nH]ncc3-c3ccc(Cl)cc3)c(O)c2)cc1	1%	2%	5%	u	-2%
O=C(O)c1ccc(Cn2c(SCc3cc(=O)n4cc(Br)ccc4n3)nc3ccsc3c2=O)cc1	2%	2%	11%	10µM*	3%
Cc1oc2c(cc(NS(=O)(=O)c3ccc(C(C)C)cc3)c3ccccc32)c1C(=O)O	x	-14%	u	x	6%
CCC1CCCCN1CCCNC(=O)c1ccc2c(c1)N(Cc1cccc(C)c1)C(=O)c1ccccc1S2(=O)=O (stereo not drawn)	x	u	-12%	x	-12%
O=C(Nc1cccc(F)c1)C1CCN(c2nc3ccccc3nc2C(F)(F)F)CC1	x	u	-1%	x	u
Nc1cccc2nsnc12	x	-16%	28µM*	-2%	u
C[C@H]1Cc2c(-c3ccccc3)nc3c(c2CO1)CN(C(=O)c1ccco1)CC3	-2%[7.66 µM]	-4%[11.6 µM]	1%[11.5 µM]	x	-5%[11.6 µM]
C#CC[N+](C)(C)CCCCCCCCCC	1%	-3%	-1%	12%	-5%
CCOC(=O)N1CCC(N2Cc3cccc(C(=O)Nc4ccc(OC)c(OC)c4)c3C2=O)CC1	-4%	-12%	u	-4%[46.1 µM]	10%
O=C1/C(=C/c2ccccc2[N+](=O)[O-])COc2ccccc21	-1%	u	13µM*	-40%	u
Cc1nnc(C)n1/N=C/c1cc(Br)cc(Br)c1O	23%	-11%	11µM*	-10%[46.1 µM]	-12%
c1coc(C2Nc3cccc4cccc(c34)N2)c1	-8%	7.9µM*[quencher]	11µM*	-7%[46.1 µM]	u
CNS(=O)(=O)c1cn(CC(=O)N2CCN(c3ccc(C(C)=O)cc3)CC2)cc1S(=O)(=O)NC	x	-4%	-6%	x	1%
O=C(COC(=O)C1CCCCC1)Nc1ccccc1OC(F)F	-1%	-15%	-8%	7%	2%
COc1ccc(C(=O)N(Cc2cc(OC)c(OC)c(OC)c2)CC2CCCO2)cc1 (stereo not drawn)	x	-5%	3%	x	-6%
Cc1ccc(C(=O)OCC(=O)c2c[nH]c3ccccc23)cc1	-1%	-6%	1%	8%	4%
CC(/C=C/C=C/c1ccccc1)=N\NC(=O)c1cccnc1	2%	-6%	u	-14%	-1%
S=C(N=Nc1ccccc1)NNc1ccccc1	-7%	20µM*[quencher]	25µM*	4%	u
COc1ccc(C(=O)Nc2cccc(OC)c2)cc1	7.9µM*	-1%	0%	-6%[46.1 µM]	4%
Cc1nccc(-c2cccc(N/N=C(\C#N)C(=O)c3ccccc3)c2)n1	x	u	8.9µM*	51%[7.67 µM]	3%
CC(=O)c1cccc(NC(=O)CCS(=O)(=O)c2ccc(Br)s2)c1	0%	-12%	6%	-22%	3%
COc1ccc(-c2cn[nH]c2-c2ccc(OCc3ccc([N+](=O)[O-])cc3)cc2O)cc1OC	x	7.1µM*[quencher]	u	-44%	u
CC(=O)NCCNc1nc2c(-c3cccc(C)c3)nnn2c2ccc(Cl)cc12	x	-11%	-8%	x	-8%
COc1ccc(-c2nc(-c3ccccc3)c(-c3ccc(O)cc3)[nH]2)cc1	x	14µM*[quencher]	u	x	u
SMILES	Luc counter	Tau fluor counter	Tau ThT inhib	NPSR antagonist	Tau FP inhib
COc1ccccc1NS(=O)(=O)c1cc(NC(=S)Nc2cc(C)cc(C)c2)ccc1Cl	4%	32µM*[quencher]	-7%	-22%	u
Nc1[nH]nc2c1NN(c1ccc(Cl)cc1Cl)N2	-3%	u	3.5µM*	-12%	u
CSc1ccc(CNC(=O)c2ccc3c(c2)N(C)C(=O)C2CCCCN32)cc1 (stereo not drawn)	x	u	u	x	9%
CC1CCN(c2ccc(NC(=O)Cc3ccccc3)cc2)CC1	x	-12%	-15%	-7%	3%
Cc1cc2cc(C(c3nnnn3CC3CCCO3)N3CCCc4ccccc43)c(=O)[nH]c2cc1C (stereo not drawn)	-9%	-17%	-18%	u	-7%
COc1cccc(/C=N/n2c(N)c(S(=O)(=O)c3cccs3)c3nc4ccccc4nc32)c1	0%	-20%	-13%	-3%[46.1 µM]	-4%
CCN(CC)c1ccc(/C=C2\SC(=O)N(C(C)C)C2=O)o1	x	u	25µM*	u	4%
CCN(CC)c1ccc(C(=O)Nc2ccccc2)cc1[N+](=O)[O-]	5%	u	16µM*	-28%	7%
CCCc1nc2ccccc2c(=O)n1/N=C/c1ccc(O)cc1	2%	1%	6%	-18%[46.1 µM]	-3%
Cc1cccc(C#Cc2ccccc2)n1	13µM*	-5%	-7%	4%[46.1 µM]	-4%
CC1CC(CC(=O)NNc2nc(-c3ccccc3)cs2)C(=O)O1 (stereo not drawn)	0%	-8%	-14%	23%	1%
Cc1ccc(NS(=O)(=O)c2cc([N+](=O)[O-])ccc2NNC(=S)Nc2cccc(Cl)c2)c(C)c1	-24%	7.9µM*[quencher]	10µM*	-26%	u
Cc1ccc(N/N=C2\CC(=O)c3ccccc32)cc1Cl	x	u	7.1µM*	-1%	u
Cc1ccc(-n2nc3c(N4CCCC(C(=O)NCCc5ccccc5)C4)nnc(C)c3c2C)cc1 (stereo not drawn)	x	3%	-15%	x	1%
CC(=O)OC[C@@]1(O)C[C@]23CCC4c5ccoc5CC[C@@]4(C)C2CCC1C3 (stereo partly drawn)	0%	-5%	-6%	x	-4%
COc1cc(O)c(NC(C)=O)c2nonc12	16%	-15%	7.9µM*	-16%[46.1 µM]	u
Cc1noc2ncnc(N3CCCC(C(=O)Nc4cccc(C(F)(F)F)c4)C3)c12 (stereo not drawn)	x	-17%	3%	x	-13%
COc1ccc(C2c3sc(=O)[nH]c3SC3C4CCC(C4)C23)cc1OC (stereo not drawn)	0%	-24%	u	7.9µM*	-6%
O=c1c2ccccc2sn1-c1ccc(S(=O)(=O)N2CCCC2)cc1	-3%	-16%	11µM*	-10%[46.1 µM]	u
CCOc1ccccc1NC(=O)NCc1ccc2c(c1)CCN2C(=O)c1ccccc1	x	-11%	-18%	x	6%
CCOC(=O)C1=C(CSc2nc(CC)c(C)cc2C#N)OC(N)=C(C#N)C1c1ccc(OC)cc1 (stereo not drawn)	1%	-14%	-12%	-19%[46.1 µM]	2%
Cc1ccc(-n2c(Cl)c(Cl)nc(Cl)c2=O)cc1	-2%	-8%	u	10µM*	u
COc1ccc(-c2[nH]c(-c3ccc(F)cc3)nc2SCC(=O)Nc2ccc(OC)c(OC)c2)cc1	x	14µM*[quencher]	u	x	14%
CC1(OC(=O)C2CCCC2)C(=O)C=C2C=C(c3ccsc3)N(Cc3ccccc3)C=C2C1=O (stereo not drawn)	-1%[7.66 µM]	-5%[11.6 µM]	10µM*!	-26%	u
CC(C)(C)c1cc(-c2nc(N)nc(N)n2)cc(C(C)(C)C)c1	1%	-6%	u	-39%	28µM*
CCCC(C)C(=O)Nc1nc(C)c(-c2csc(Nc3ccccc3OC)n2)s1 (stereo not drawn)	-2%	u	u	u	u
COC(=O)CC1Oc2ccccc2-n2cc(-c3ccc(Cl)cc3)nc21 (stereo not drawn)	x	-14%	5%	x	-13%
